The values that follow come from PubChem BioAssay.

Test [1] relates to Wnt5a (protein binding on small-molecule microarray). The experiment in a line: Wnt5a binders on small-molecule microarray, primary screen, biophysical, 635/667 nm fluorescence (AID 1142).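 Note: fluorescence read at 667 nm with signal to noise per printed feature.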 The note with it: 635 nm fluorescence, higher = more signal.
Test [2] is described as follows: cell viability in Huh7 cells, primary screen, cytotoxicity control for HCV replication inhibitor project, CellTiter-Glo luminescence, basal, 48 h (AID 1143).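 Note: Huh7 hepatoma cells carrying a hepatitis C replication reporter with no stimulus; test concentration not given here.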 To be noted: Huh7 HCV replicon, higher = more signal, called active from +8 up or from −8 down.
Test [3] can be described thus: P. aeruginosa biofilm formation inhibitors, primary screen, PAO1 strain, BacTiter-Glo luminescence, LB-PBS (AID 1144). To be noted: 12 h, higher = more signal.
Test [4] is described as follows: CREB reporter modulators without forskolin, primary screen, cell-based, PC12, CRE-LacZ reporter, unstimulated (AID 1145). The note with it: no forskolin, luminescence, 4.5 h, higher = more signal, called active from +8 up or from −8 down.
Test [5] in a line: CREB reporter modulators under forskolin, primary screen, cell-based, PC12, CRE-LacZ reporter, forskolin-stimulated (AID 1146).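 Note: PC12 cells with 6xCRE LacZ reporter stimulated by forskolin 10 µM; beta-galactosidase reporter signal reflecting CREB driven transcription.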 To be noted: luminescence, 4.5 h, higher = more signal, called active from +8 up or from −8 down.
Test [6] has as its target Streptavidin (Streptomyces avidinii) (UniProt P22629). The experiment in a line: streptavidin binders on small-molecule microarray, primary screen, artefact control for SMM compound annotation, biophysical, 635/667 nm fluorescence (AID 1147).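 Note: signal reflects streptavidin binding to arrayed compounds as a control protein.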 The note with it: streptavidin binding, higher = more signal.
Test [7] in a line: small-molecule binders of probe aInhba, primary screen, biochemical, small-molecule microarray, 635/667 nm fluorescence (AID 1148).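 Note: score merges 667nm spot fluorescence with signal-to-noise for antibody binding to printed compounds.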 To be noted: higher = more signal.
The target in test [8] is Torsin-1A (Homo sapiens) (UniProt O14656). Kind of test: torsin A binders from cell lysate, primary screen, small-molecule microarray, wild-type, 635/667 nm (AID 1149). The note with it: COS7 hTOR1A-WT lysate, 635 nm fluorescence, higher = more signal.
Torsin-1A (Homo sapiens), sequence (O14656 whole entry, looked up): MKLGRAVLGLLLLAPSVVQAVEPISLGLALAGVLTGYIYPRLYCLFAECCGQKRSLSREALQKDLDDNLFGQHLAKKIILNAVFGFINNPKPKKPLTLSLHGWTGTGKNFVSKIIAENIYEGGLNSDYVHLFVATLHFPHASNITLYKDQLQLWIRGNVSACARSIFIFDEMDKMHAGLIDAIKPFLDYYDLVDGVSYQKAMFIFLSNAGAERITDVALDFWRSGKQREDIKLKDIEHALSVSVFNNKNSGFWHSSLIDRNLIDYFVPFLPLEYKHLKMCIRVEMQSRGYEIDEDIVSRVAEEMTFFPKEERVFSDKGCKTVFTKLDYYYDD
The target is the same in test [9]. Kind of test: small-molecule binders of mutant TOR1A in lysate, primary screen, cell lysate, small-molecule microarray, COS7 lysate, 635/667 nm fluorescence (AID 1150).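 Note: score pools 667 nm emission and signal to noise measuring lysate protein binding.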 The note with it: COS7 hTOR1A mutant lysate, 635 nm fluorescence, higher = more signal.
In test [10] the test system is Sonic hedgehog protein (Shh). The experiment in a line: small-molecule binders of Shh protein, primary screen, biochemical, small-molecule microarray, 635/667 nm fluorescence (AID 1151).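 Note: Shh protein binding to compounds spotted on small-molecule microarray slides; score combines spot fluorescence intensity with signal-to-noise across triplicate slides.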 To be noted: small-molecule microarray binding, 635 nm fluorescence; higher = more signal.
Test [11] in a line: E. coli DRC41 culture turbidity changes, primary screen, E. coli filamentation inducer project, strain DRC41, OD650, 48 h (AID 1152).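 Note: E. coli MC1000 strain DRC41 lacking acrAB efflux pump and sulA.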 To be noted: E. coli DRC41 (acrAB sulA), higher = more signal, called active from +8 up or from −8 down.
A short description of test [12]: small-molecule binders of probe aLefty1, primary screen, biochemical, small-molecule microarray, 635/667 nm fluorescence (AID 1153).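 Note: score merges spot fluorescence with signal-to-noise ratio from the scanned slide images.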 To be noted: higher = more signal.
Test [13] is described as follows: PSAC antagonists in infected red cells, primary screen, cell-based, P. falciparum Indochina, OD700, 1 h (AID 1154). The note with it: P. falciparum Indochina infected RBC osmotic lysis, higher = more signal, called active from +8 up or from −8 down.
The nature of test [14]: PSAC antagonists in infected red cells, primary screen, cell-based, P. falciparum Indochina, OD700, 2 h (AID 1155).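 Note: lysis reports solute entry through the parasite surface anion channel PSAC; channel blockers reduce lysis of infected cells.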 To be noted: P. falciparum Indochina infected erythrocytes, osmotic lysis OD700; higher = more signal, called active from +8 up or from −8 down.
The nature of test [15]: osmotic lysis modulators in infected erythrocytes, primary screen, PSAC antagonist project, cell-based, P. falciparum Indochina, OD700, 3 h (AID 1156). The note with it: higher = more signal, called active from +8 up or from −8 down.
A short description of test [16]: PSAC antagonists in infected red cells, primary screen, cell-based, P. falciparum Indochina, OD700, 18 h (AID 1157). To be noted: P. falciparum Indochina infected erythrocytes, osmotic lysis OD700, 18 h; higher = more signal, called active from +8 up or from −8 down.
Test [17] in a line: modulators of S6 phosphorylation in cells, primary screen, cell-based, A549, cytoblot, luminescence, serum-stimulated (AID 1158).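 Note: serum-stimulated A549 lung adenocarcinoma cells; signal is phosphorylated S6 detected by cytoblot immunostaining with HRP secondary.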 To be noted: A549 phospho-S6 cytoblot, 5 h, higher = more signal.
In test [18] the target is NADPH oxidase 2 (Homo sapiens) (UniProt P04839). The experiment in a line: NOX2-dependent H2O2 signal modulators, primary screen, NOX inhibitor project, cell-based, HEK293-NOX2, PMA-stimulated, Amplex Red fluorescence (AID 1159). Note: test concentration not given here. The note with it: 45 min, higher = more signal, called active from +8 up or from −8 down.
NADPH oxidase 2 (Homo sapiens), sequence (P04839 whole entry, looked up): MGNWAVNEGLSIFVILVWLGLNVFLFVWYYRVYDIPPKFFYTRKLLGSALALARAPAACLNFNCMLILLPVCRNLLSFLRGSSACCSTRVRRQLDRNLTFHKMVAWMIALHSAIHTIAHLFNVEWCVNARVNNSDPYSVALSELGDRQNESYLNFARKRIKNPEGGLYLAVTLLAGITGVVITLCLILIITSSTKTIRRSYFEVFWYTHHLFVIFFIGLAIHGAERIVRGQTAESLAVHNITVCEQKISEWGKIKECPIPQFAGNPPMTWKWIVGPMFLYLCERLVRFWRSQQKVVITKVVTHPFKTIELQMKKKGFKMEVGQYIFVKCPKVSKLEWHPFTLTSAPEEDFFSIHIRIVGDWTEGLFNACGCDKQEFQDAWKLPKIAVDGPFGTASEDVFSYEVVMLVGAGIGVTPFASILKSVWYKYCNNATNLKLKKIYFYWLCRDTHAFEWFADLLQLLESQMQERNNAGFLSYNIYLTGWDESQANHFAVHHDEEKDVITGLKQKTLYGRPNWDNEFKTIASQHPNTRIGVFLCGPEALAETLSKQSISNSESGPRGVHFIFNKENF
Test [19] has as its target NADPH oxidase 4 (Homo sapiens) (UniProt Q9NPH5). The experiment in a line: NOX4-dependent H2O2 signal modulators, primary screen, NOX inhibitor project, cell-based, HEK293-NOX4, tetracycline-induced, Amplex Red fluorescence (AID 1160). To be noted: 45 min, higher = more signal, called active from +8 up or from −8 down.
Test [20] addresses NADPH oxidase 5 (Homo sapiens) (UniProt Q96PH1). The experiment in a line: NOX5-dependent H2O2 signal modulators, primary screen, NOX inhibitor project, cell-based, HEK293-NOX5, Amplex Red fluorescence (AID 1161). To be noted: HEK293-NOX5, ionomycin, 45 min, higher = more signal.

The source made the active and inactive calls. Unless noted, the rule behind the calls is not given here.

NADPH oxidase 5 (Homo sapiens), sequence (Q96PH1 whole entry, looked up): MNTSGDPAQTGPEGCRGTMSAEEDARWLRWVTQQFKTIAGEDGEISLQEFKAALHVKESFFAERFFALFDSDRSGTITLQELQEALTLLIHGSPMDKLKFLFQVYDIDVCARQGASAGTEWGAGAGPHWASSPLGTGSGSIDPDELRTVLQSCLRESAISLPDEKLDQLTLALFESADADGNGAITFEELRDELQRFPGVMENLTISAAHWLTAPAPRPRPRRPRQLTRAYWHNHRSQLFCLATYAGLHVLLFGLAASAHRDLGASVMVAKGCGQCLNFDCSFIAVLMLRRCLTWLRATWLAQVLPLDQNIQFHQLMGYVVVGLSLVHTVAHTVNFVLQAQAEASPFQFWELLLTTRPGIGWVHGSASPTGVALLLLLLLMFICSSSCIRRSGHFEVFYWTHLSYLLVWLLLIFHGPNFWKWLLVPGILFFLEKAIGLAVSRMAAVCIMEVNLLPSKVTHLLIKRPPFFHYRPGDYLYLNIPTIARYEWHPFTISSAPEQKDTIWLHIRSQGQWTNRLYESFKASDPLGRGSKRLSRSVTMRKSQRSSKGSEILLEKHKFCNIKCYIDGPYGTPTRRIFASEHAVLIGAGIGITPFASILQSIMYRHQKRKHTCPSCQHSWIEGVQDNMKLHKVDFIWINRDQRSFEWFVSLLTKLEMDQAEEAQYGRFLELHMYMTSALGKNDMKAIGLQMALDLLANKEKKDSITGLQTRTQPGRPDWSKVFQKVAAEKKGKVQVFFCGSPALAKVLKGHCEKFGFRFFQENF
NADPH oxidase 4 (Homo sapiens), sequence (Q9NPH5 whole entry, looked up): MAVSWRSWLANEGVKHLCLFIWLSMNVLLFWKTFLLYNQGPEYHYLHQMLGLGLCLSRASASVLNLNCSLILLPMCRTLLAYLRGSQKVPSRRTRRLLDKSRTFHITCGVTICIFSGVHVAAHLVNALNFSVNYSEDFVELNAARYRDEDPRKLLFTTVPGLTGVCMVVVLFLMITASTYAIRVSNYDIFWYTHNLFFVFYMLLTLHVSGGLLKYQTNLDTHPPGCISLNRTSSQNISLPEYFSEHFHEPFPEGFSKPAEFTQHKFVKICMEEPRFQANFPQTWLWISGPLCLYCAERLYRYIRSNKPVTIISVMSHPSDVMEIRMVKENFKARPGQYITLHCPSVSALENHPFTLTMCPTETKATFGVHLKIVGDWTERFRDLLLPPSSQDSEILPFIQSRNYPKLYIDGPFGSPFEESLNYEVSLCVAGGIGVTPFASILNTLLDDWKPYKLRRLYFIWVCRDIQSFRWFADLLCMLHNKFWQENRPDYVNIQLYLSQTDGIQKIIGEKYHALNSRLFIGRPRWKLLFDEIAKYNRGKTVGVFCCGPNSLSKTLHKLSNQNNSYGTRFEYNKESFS
Streptavidin (Streptomyces avidinii), sequence (P22629 whole entry, looked up): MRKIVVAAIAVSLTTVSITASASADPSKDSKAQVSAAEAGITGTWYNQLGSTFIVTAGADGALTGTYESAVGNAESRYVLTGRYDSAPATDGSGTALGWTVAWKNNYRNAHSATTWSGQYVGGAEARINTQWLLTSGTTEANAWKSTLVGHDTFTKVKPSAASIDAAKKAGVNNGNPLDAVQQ

As for `CCCC[C@@H](O)C1=C(COC)C[C@H]2C(=O)N(Cc3ccccc3)C(=O)[C@H]2[C@H]1CO`, the composite z-score was 0.0314 in test [1]; -0.0045 in [6]; -0.204 in test [7]; 0.707 in test [8]; 0.69 in [9]; 1.02 in [10]. For the same compound, the composite z-score in test [12] is -0.103. The z-score in test [2] is -0.168 (inactive); in test [3] it was 0.102 (inactive); in test [4] it was 0.216 (inactive); in test [5], -0.566 (inactive); in test [11], 0.878 (inactive); in test [13], 1.83 (inactive). The z-score in test [14] is -0.384 (inactive); in test [15] it was -0.157 (inactive); in test [16], 0.133 (inactive); in test [17], 0.304; in test [18], -0.725 (inactive); in test [19], 0.282 (inactive). Moreover, the z-score in test [20] is 0.373.

Turning to `CC[C@@H]1C=C(C(=O)O)[C@H](c2ccccc2)N1S(=O)(=O)c1ccc(C)cc1`, the composite z-score in test [1] is 0.0651; in [6], 0.0128; in [7] it was -0.197; in [8] it was 0.474; in test [9], 0.518; in test [10] it was -0.313. In test [12], the composite z-score was -0.0984. In addition, the z-score was -0.272 (inactive) in test [2]; 0.853 (inactive) in test [3]; -0.676 (inactive) in test [4]; -0.0818 (inactive) in test [5]; -1.24 (inactive) in [11]; 1 (inactive) in [13]. The z-score in test [14] was 0.72 (inactive); in test [15], -0.393 (inactive); in test [16], 0.512 (inactive); in test [17] it was -0.265; in [18], 0.848 (inactive); in test [19], -0.114 (inactive). The same compound yielded a z-score in test [20] of -0.978.

For `CN1C(=O)C2C=CC(C(O)c3cccn3C)N(Nc3ccc([N+](=O)[O-])cc3[N+](=O)[O-])C2C1=O` (stereo not given), the composite z-score in test [1] was 0.28; in test [6], 0.724; in test [7], 0.188; in test [8] it was 0.799; in [9], 0.437; in test [10], -0.0299. Moreover, in test [12], the composite z-score was determined as 0.551. The z-score in test [2] is 0.515 (inactive); in [3] it was -0.255 (inactive); in test [4] it was 1.4 (inactive); in test [5], 1.36 (inactive); in test [11], -0.824 (inactive); in [13], 0.627 (inactive). Besides, the z-score in [14] was 1.31 (inactive); in test [15], -0.0499 (inactive); in test [16], 1.17 (inactive); in test [17], -1.11; in test [18], -0.797 (inactive); in test [19], -1.5 (inactive). The compound further showed a z-score in test [20] of -1.27.

`Cc1ccc(S[C@]2(C(=O)NCC(F)(F)F)CC(=O)N(Cc3cc(C(F)(F)F)cc(C(F)(F)F)c3)[C@@H]2c2ccc(CO)cc2)cc1`: the composite z-score is -0.824 in [1]; -0.638 in [6]; -0.0933 in [7]; -1.5 in [8]; -1.2 in test [9]; 0.319 in test [10]. Moreover, the composite z-score in test [12] was -0.146. Further, the z-score was -0.262 (inactive) in test [2]; 0.75 (inactive) in test [3]; 0.182 (inactive) in [4]; -0.0993 (inactive) in test [5]; -0.415 (inactive) in [11]; 1.74 (inactive) in [13]. Besides, the z-score was 0.594 (inactive) in test [14]; -0.573 (inactive) in test [15]; 0.501 (inactive) in test [16]; -0.488 in [17]; -0.0338 (inactive) in [18]; 0.0959 (inactive) in test [19]. The z-score in [20] came out at 0.496.

Regarding `COCCCNC(=O)[C@@H]1c2ccccc2C(=O)N(C(C)C)[C@H]1c1ccc(CO)cc1`, the composite z-score was 0.389 in test [1]; -0.337 in test [6]; -0.045 in test [7]; -0.17 in test [8]; 0.0072 in [9]; 0.499 in test [10]. This compound also displayed a composite z-score in test [12] of 0.142. For the same compound, the z-score is -0.293 (inactive) in [2]; 0.701 (inactive) in test [3]; -0.179 (inactive) in test [4]; 0.312 (inactive) in test [5]; -0.476 (inactive) in test [11]; 0.178 (inactive) in test [13]. The z-score is 0.211 (inactive) in test [14]; -0.172 (inactive) in test [15]; 0.206 (inactive) in [16]; 0.219 in test [17]; 0.161 (inactive) in [18]; -0.904 (inactive) in [19]. This compound registered a z-score in test [20] of -0.51.
